Counter-ions that a name gives are not always drawn. ± gives the standard deviation.
Experiments:
[1] = tested on: Jurkat; assay: mean cell size (FSC-A) relative to DMSO control (fraction of control); higher = larger cells; settings: 48 h
Method in brief: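 Jurkat cells at 600 cells/µl were incubated for 1 h and then treated for 48h with the Enzo Screen-Well FDA Approved Drug Library v2.0 at 25µM, with DMSO at 0.9% (v/v) final. Compounds that reduced counts below 20% of controls were retested in 10-fold dilutions down to 25nM. Cell count and mean cell size, taken as forward scatter area, were measured by flow cytometry relative to solvent-only controls. Each plate carried 6-12 controls, and values are means of 3 biological replicates.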

[2] = tested on: Jurkat; assay: cell count relative to DMSO control (fraction of control); higher = more cells (less growth inhibition); settings: 48 h

Structure (SMILES): COc1cc(C(C)=O)ccc1OCCCN1CCC(c2noc3cc(F)ccc23)CC1 [Iloperidone] (concentration: 25 µM)
- mean cell size [1]: 0.954 ± 0.031
- cell count [2]: 0.734 ± 0.088

Structure (SMILES): CC(=O)OCC(=O)[C@@]12OC3(CCCC3)O[C@@H]1C[C@H]1[C@@H]3CCC4=CC(=O)C=C[C@]4(C)[C@@]3(F)[C@@H](O)C[C@@]12C [Amcinonide] (concentration: 25 µM)
- mean cell size [1]: 0.994 ± 0.064
- cell count [2]: 0.823 ± 0.039

Structure (SMILES): CC(C)Cn1cnc2c(N)nc3ccccc3c21 [Imiquimod] (concentration: 25 µM)
- mean cell size [1]: 0.936 ± 0.018
- cell count [2]: 0.44 ± 0.15

Structure (SMILES): CC(=O)Oc1cc2c(s1)CCN(C(C(=O)C1CC1)c1ccccc1F)C2 (stereo unspecified) [Prasugrel] (concentration: 25 µM)
- mean cell size [1]: 1.06 ± 0.023
- cell count [2]: 0.831 ± 0.14

Structure (SMILES): CCCCC(C)(O)C/C=C/[C@H]1[C@H](O)CC(=O)[C@@H]1CCCCCCC(=O)OC (mixture of isomers) [Misoprostol] (concentration: 25 µM)
- mean cell size [1]: 0.939 ± 0.037
- cell count [2]: 0.702 ± 0.08

Structure (SMILES): CC(c1cc2ccccc2s1)N(O)C(N)=O (stereo unspecified) [Zileuton] (concentration: 25 µM)
- mean cell size [1]: 1 ± 0.038
- cell count [2]: 0.839 ± 0.068

Structure (SMILES): CCN1CC(CCN2CCOCC2)C(c2ccccc2)(c2ccccc2)C1=O (stereo unspecified) [Doxapram·HCl] (concentration: 25 µM)
- mean cell size [1]: 0.928 ± 0.013
- cell count [2]: 1.01 ± 0.015

Structure (SMILES): CCOC(=O)[C@H](CCc1ccccc1)N[C@@H](C)C(=O)N1Cc2ccccc2C[C@H]1C(=O)O [Quinapril·HCl] (concentration: 25 µM)
- mean cell size [1]: 0.998 ± 0.022
- cell count [2]: 1.01 ± 0.11
